# Assay results as given in PubChem BioAssay (NCATS).
# Inconclusive results are not listed. A call without a number means that no potency is given here. A number with no mark means an inactive call. Calls of active or inactive are those of the source. Calls come from the whole dose curve; as a rule, active = well fitted inhibition curve with a large enough effect; inconclusive = small, poorly fitted or top-dose-only effect; inactive = flat fitted curve, though single readings scatter.
# Biological target: Calcium and integrin-binding protein 1 (Homo sapiens) (UniProt Q99828)
# Experiment: Primary qHTS for Identification of Calcium Integrin Binding Protein 1 (CIB1) Competitor (AID 1508620);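 note: GST tagged CIB1 binding a fluorescein labelled alphaIIb integrin peptide tracer; top concentration of the series differs between compounds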
# Conditions: CIB1-GST / FITC-alphaIIb peptide fluorescence polarization; series mostly up to 114 µM
# Outline: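 Fluorescence polarization competition: CIB1-GST (1 uM final) preincubated with compound 15 min at room temperature, then FITC-labeled alphaIIb peptide (100 nM final) added for another 15 min. Polarization read at Ex 480/Em 540.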
# Calcium and integrin-binding protein 1 (Homo sapiens), sequence (Q99828 whole entry, looked up): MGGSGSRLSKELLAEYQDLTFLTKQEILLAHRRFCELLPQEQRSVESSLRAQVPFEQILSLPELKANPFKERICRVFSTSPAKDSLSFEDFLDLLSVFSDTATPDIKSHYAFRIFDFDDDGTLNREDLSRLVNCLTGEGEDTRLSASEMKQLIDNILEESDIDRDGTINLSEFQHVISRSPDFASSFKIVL
Compound,Potency,"activity change, negative = inhibition"
C=C1CC[C@@H]2[C@](C)(CO)[C@H](O)CC[C@@]2(C)[C@@H]1CC(=O)C1=CCOC1=O,inactive,
C[C@@H]1CC[C@@]23CC[C@]4(C)[C@@](C=CC5[C@@]6(C)CC[C@H](O)C(C)(C)C6CC[C@]54C)(OC2=O)C3[C@H]1C (stereo not given in full),inactive,
COc1ccc(CCc2nc3c(C)c(-c4c(C)noc4C)c(C)cc3n2CCN2CCOCC2)cc1,inactive,
CC(=O)O[C@@H]1[C@H](O[C@@H]2O[C@@H](CO)[C@H](O)[C@H]2O)[C@@H](O[C@@H]2O[C@@H](C)[C@H](O[C@@H]3OC[C@@H](O)[C@H](O)[C@H]3O)[C@@H](O)[C@H]2O)[C@H](OC(=O)[C@]23CCC(C)(C)C[C@H]2C2=CCC4[C@@]5(C)CC[C@H](O[C@@H]6O[C@H](C(=O)O)[C@@H](O)[C@H](O)[C@H]6O[C@@H]6O[C@H](CO)[C@H](O)[C@H](O)[C@H]6O)[C@@](C)(C=O)C5CC[C@@]4(C)[C@]2(C)C[C@H]3O)O[C@@H]1C (stereo not given in full),,1.08% [at 12.4 µM]
Cc1ccnc(NC(=O)C(C)c2cccc(C(=O)c3ccccc3)c2)c1 (stereo not given),inactive,
C=C1CC2OC(=O)C(=C)C2C(O)/C=C(\C)CCC1O (stereo not given),inactive,
Cn1ncc2cc(-c3cnc(N)c(Cl)c3N3CCC4(CCNC4=O)CC3)ccc21,inactive,
O=C(Nc1cccc(C(F)(F)F)c1)Nc1ccc(Br)cc1-c1nn[nH]n1,inactive,
C=C1CC[C@@H]2[C@](C)(CO)[C@H](O)CC[C@@]2(C)[C@@H]1C/C=C1/C(=O)OCC1O (stereo not given in full),inactive,
OC[C@H]1O[C@@H](OC/C=C/c2ccc(O)cc2)[C@H](O)[C@@H](O)[C@@H]1O,inactive,
